40 sequences from the OligoGym collection can be followed below.
Also: reference of the scale not given here.

The first test addresses NARF. As to the kind of experiment: pooled miR-30 sensor sort-seq; sequence = guide strand. The following applies: shRNA.
Regarding TTGAGGAAACCACAGAGTCTTC, the sensor-assay potency score (higher = more potent) was -1.68.

In the case of TGAGGTATCACATTTCTTGTTA, the sensor-assay potency score (higher = more potent) was -0.0479.

TTGAACAGCTCCTTGGCCGCAT displayed a sensor-assay potency score (higher = more potent) of 0.2.

Another test addresses NAT8L. The test is described as above. Conditions: shRNA.
As to TTCTCTGTCCCTTCGCTCGCTT, the sensor-assay potency score (higher = more potent) is -0.787.

With TTAACAAAATCTGAGCTGCAAG, the sensor-assay potency score (higher = more potent) is -1.08.

With TTGTCCTCCTCGTGGGCCCGTG, the sensor-assay potency score (higher = more potent) was -1.12.

TGAGTCCACAGACATCCGCAGC gave a sensor-assay potency score (higher = more potent) of -1.61.

For the sequence TTGTGCACCACGGCGAACTCCA, the sensor-assay potency score (higher = more potent) was -0.938.

For the sequence TTGGCGATGCCCTTGCCTCGGA, the sensor-assay potency score (higher = more potent) was -0.817.

Sequence TGCCTCGGAAACGTGAGTCCAC showed a sensor-assay potency score (higher = more potent) of -0.669.

In the case of TCTTAGGGTACAAACTACCGTT, the sensor-assay potency score (higher = more potent) was -0.674.

Sequence TAACTTATTAGAAAATGTGTTG returned a sensor-assay potency score (higher = more potent) of -0.872.

The sequence ATCCGCAGCAGCTCCACCGTGT displayed a sensor-assay potency score (higher = more potent) of -0.56.

Sequence TAGCGGTGGTAGCGGACCTGGA displayed a sensor-assay potency score (higher = more potent) of -1.68.

Sequence TACAGTCTACAAAACTCCCATC yielded a sensor-assay potency score (higher = more potent) of -1.25.

Another test concerns the target NAT9. The description is as above. The following applies: shRNA.
In turn, TTGTTCACATGCAGTCTGCTGT had a sensor-assay potency score (higher = more potent) of -0.324.

On to ATCCACTCGTGGTACCTGCTGG, for which the sensor-assay potency score (higher = more potent) was -0.384.

In turn, TACACTTGTCTGCATCTTCCTG showed a sensor-assay potency score (higher = more potent) of -0.99.

As for TTCATCCACTCGTGGTACCTGC, the sensor-assay potency score (higher = more potent) was -1.04.

For the sequence TAGATCTGTGAGGAAGAGGTTC, the sensor-assay potency score (higher = more potent) was -0.334.

TAAGGCTTCTCTTCCACGTGGC: the sensor-assay potency score (higher = more potent) turned out to be 0.678.

TCAAACGCTGCAGCTCCTCTGA showed a sensor-assay potency score (higher = more potent) of -0.784.

In turn, TGAAGGTACACTTGTCTGCATC displayed a sensor-assay potency score (higher = more potent) of -1.11.

TCTGATTTCATCCACTCGTGGT yielded a sensor-assay potency score (higher = more potent) of -0.312.

In turn, TGAAGTTTCTGGAACATCCGGA displayed a sensor-assay potency score (higher = more potent) of 0.756.

Regarding ACACTTGTCTGCATCTTCCTGC, the sensor-assay potency score (higher = more potent) was 0.498.

As for TTGTCTGCATCTTCCTGCCAGC, the sensor-assay potency score (higher = more potent) is -1.08.

For a further test, the target named is NBPF1. The test is described as above. The following applies: shRNA.
In turn, TTCGTTGATCTTCTTCCCCTTC returned a sensor-assay potency score (higher = more potent) of -0.152.

On to TTGGTCTTCTTCCTCTTCCTGG, for which the sensor-assay potency score (higher = more potent) was -0.175.

Regarding TTGATTTCTAAAATGTTCGTCT, the sensor-assay potency score (higher = more potent) was 0.0571.

The sequence TAAAATGTTCGTCTCTGCCTTC showed a sensor-assay potency score (higher = more potent) of -0.476.

The sequence TTCGTCTCTGCCTTCTCGCTGG gave a sensor-assay potency score (higher = more potent) of 0.0322.

In turn, TTTTCTTCGTTGATCTTCTTCC returned a sensor-assay potency score (higher = more potent) of -0.0891.

TCTTCGTTGATCTTCTTCCCCT came in with a sensor-assay potency score (higher = more potent) of -0.277.

On to TTTATGAGGTCTTCGCACTCTT, for which the sensor-assay potency score (higher = more potent) is 0.0563.

With TTATGAGGTCTTCGCACTCTTC, the sensor-assay potency score (higher = more potent) is -1.54.

Another test addresses NCAPG2. The description is as above. The following applies: shRNA.
For the sequence TTCAATGCTATCCTCTTCCAAA, the sensor-assay potency score (higher = more potent) was -0.814.

The sequence TTCCATATTGTCTTCACCCTGG yielded a sensor-assay potency score (higher = more potent) of -0.0247.

As for TAAGCAATGACGAATAACGTGA, the sensor-assay potency score (higher = more potent) was determined as 0.14.

The sequence TTCTGAGCAGAACTTGTGCTGA gave a sensor-assay potency score (higher = more potent) of -0.264.
